# Like-named read-outs stand apart in the source and are kept apart here.
# Key:
# Parameters in all cases: species or system human, MV4-11 + K-562 + COLO205 + SK-N-BE2 + OVCAR-8
# PIK3CG = conditions: read-out: apparent Kd, compound concentrations: 100 nM and 1000 nM (sheet 'Samples'), n = 1
# PIM2 = conditions: read-out: apparent Kd, n = 1
# BMPR1A = conditions: read-out: apparent Kd, n = 1
# ERBB3 = conditions: read-out: apparent Kd, compound concentrations: 100 nM and 1000 nM (sheet 'Samples'), n = 1
# CDK4 = conditions: read-out: apparent Kd; compound concentrations: 100 nM and 1000 nM (sheet 'Samples'), CATDS: 1.3251728133645901E-2; n = 1
# LIMK1 = conditions: read-out: apparent Kd, n = 1
# AURKA = conditions: read-out: apparent Kd, n = 1
# CDK7 = conditions: read-out: apparent Kd, compound concentrations: 100 nM and 1000 nM (sheet 'Samples'), n = 1
# NUAK1 = conditions: read-out: apparent Kd, compound concentrations: 100 nM and 1000 nM (sheet 'Samples'), n = 1
# PRKAG1 = conditions: read-out: apparent Kd, compound concentrations: 100 nM and 1000 nM (sheet 'Samples'), n = 1
# SIK3 = conditions: read-out: apparent Kd, n = 1
# STK10 = conditions: read-out: apparent Kd, compound concentrations: 100 nM and 1000 nM (sheet 'Samples'), n = 1
# MAPK11 = conditions: read-out: apparent Kd, compound concentrations: 100 nM and 1000 nM (sheet 'Samples'), n = 1
# PKN3 = conditions: read-out: apparent Kd, compound concentrations: 100 nM and 1000 nM (sheet 'Samples'), n = 1
# ADCK3 = conditions: read-out: apparent Kd, compound concentrations: 100 nM and 1000 nM (sheet 'Samples'), n = 1
# SYK = conditions: read-out: apparent Kd, compound concentrations: 100 nM and 1000 nM (sheet 'Samples'), n = 1
# EPHB3 = conditions: read-out: apparent Kd, n = 1
# ACVR2B = conditions: read-out: apparent Kd, compound concentrations: 100 nM and 1000 nM (sheet 'Samples'), n = 1
# EPHA4 = conditions: read-out: apparent Kd, n = 1
# CSNK1A1 = conditions: read-out: apparent Kd; compound concentrations: 100 nM and 1000 nM (sheet 'Samples'), CATDS: 4.3569659230054097E-2; n = 1
# [1] = compound concentrations:100 nM and 1000 nM (sheet 'Samples')
smiles,measurement,setting,value
O=C1N=C(NCCc2cccc(Cl)c2)S/C1=C\c1ccc2ncccc2c1 [RO4509201-000],potency estimated from few doses,PIK3CG; CATDS: 5.9148900132827802E-2,1370 nM
same,potency estimated from few doses,"PIM2; compound concentrations: 100 nM and 1000 nM (sheet 'Samples'), CATDS: 5.4743223774465499E-2",1820 nM
COc1cccc(-n2ncc3c(N/N=C/c4ccc(C(=O)NCCN(C)C)cc4)ncnc32)c1.Cl [GW784307A],potency estimated from few doses,"BMPR1A; compound concentrations: 100 nM and 1000 nM (sheet 'Samples'), CATDS: 4.33451441122037E-2",353 nM
same,potency estimated from few doses,ERBB3; CATDS: 3.16220170710034E-2,874 nM
CC(C)c1nc(-c2cccc(NS(=O)(=O)c3ccccc3)c2)c(-c2ccnc(Nc3ccc4c(c3)CN(C)CC4)n2)s1 [GSK1649598A],potency estimated from few doses,CDK4,1400 nM
same,potency estimated from few doses,ERBB3; CATDS: 1.39186209544408E-2,1140 nM
same,potency estimated from few doses,"LIMK1; compound concentrations: 100 nM and 1000 nM (sheet 'Samples'), CATDS: 7.0535341813333999E-2",38.5 nM
CN1C(=O)c2ccccc2N(C)c2nc(Nc3cnn(C4CCNCC4)c3)ncc21 [XMD-17-51],potency estimated from few doses,"AURKA; compound concentrations: 100 nM and 1000 nM (sheet 'Samples'), CATDS: 0.190670193315162",5.82 nM
same,potency estimated from few doses,CDK7; CATDS: 1.6224786894182001E-2,901 nM
same,potency estimated from few doses,NUAK1; CATDS: 0.118275245978952,11.6 nM
same,potency estimated from few doses,PIK3CG; CATDS: 5.0205811396743898E-2,50.7 nM
same,potency estimated from few doses,PRKAG1; CATDS: 1.89897373320012E-2,530 nM
same,potency estimated from few doses,"SIK3; compound concentrations: 100 nM and 1000 nM (sheet 'Samples'), CATDS: 1.5899502438213298E-2",973 nM
same,potency estimated from few doses,STK10; CATDS: 1.3341325559896399E-2,2180 nM
COc1cc(Nc2ccnc3cc(-c4ccncc4)ccc23)cc(OC)c1OC.Cl [GW494610A],potency estimated from few doses,"BMPR1A; compound concentrations: 100 nM and 1000 nM (sheet 'Samples'), CATDS: 3.04170421320503E-2",486 nM
same,potency estimated from few doses,MAPK11; CATDS: 2.2230478875047501E-2,1610 nM
same,potency estimated from few doses,PKN3; CATDS: 0.111672357015452,24.1 nM
same,potency estimated from few doses,"SIK3; compound concentrations: 100 nM and 1000 nM (sheet 'Samples'), CATDS: 4.52892719114492E-2",160 nM
CCc1nc(-c2cccc(N(C)S(=O)(=O)c3ccccc3)c2)c(-c2ccnc(Nc3ccc(N4CCN(C(C)=O)CC4)nc3)n2)s1 [GSK1645895A],potency estimated from few doses,ADCK3; CATDS: 0.47577761034239902,196 nM
Cc1cccc(Nc2nc(NCCN)ncc2C(N)=O)c1 [GSK1292139B],potency estimated from few doses,NUAK1; CATDS: 0.100745572773025,611 nM
same,potency estimated from few doses,SYK; CATDS: 7.0539324655896005E-2,1500 nM
CS(=O)(=O)Cc1ccc(Nc2nccc(-c3c(-c4cccc(NC(=O)C5CCCCC5)c4)nn4ncccc34)n2)cc1 [GSK350559A],potency estimated from few doses,PIM2; [1],2040 nM
Nc1nc(-c2ccc3c(N)n[nH]c3c2)cc(N2CCCCC2)n1 [GSK2228768A],potency estimated from few doses,PIM2; [1],1410 nM
COc1ccc(-n2cnc3c(N)ncnc32)cc1 [SKF-97236],potency estimated from few doses,ADCK3; CATDS: 0.16598723814203101,922 nM
CS(=O)(=O)CCNCc1ccc(-c2ccc3ncnc(Nc4ccc(OCc5cccc(F)c5)c(C(F)(F)F)c4)c3c2)o1 [GW576484X],potency estimated from few doses,"EPHB3; compound concentrations: 100 nM and 1000 nM (sheet 'Samples'), CATDS: 4.6783581960199903E-2",2310 nM
same,potency estimated from few doses,ERBB3; CATDS: 5.8570940838060803E-2,1400 nM
same,potency estimated from few doses,"PIM2; compound concentrations: 100 nM and 1000 nM (sheet 'Samples'), CATDS: 6.5177951129736497E-2",1150 nM
Cl.Oc1cccc(Nc2ccnc3cc(-c4ccncc4)ccc23)c1 [GW494601A],potency estimated from few doses,ACVR2B; CATDS: 0.269416694406998,2.16 nM
same,potency estimated from few doses,"BMPR1A; compound concentrations: 100 nM and 1000 nM (sheet 'Samples'), CATDS: 2.7920432625818298E-2",313 nM
same,potency estimated from few doses,"EPHA4; compound concentrations: 100 nM and 1000 nM (sheet 'Samples'), CATDS: 3.3294473343985699E-2",165 nM
same,potency estimated from few doses,"SIK3; compound concentrations: 100 nM and 1000 nM (sheet 'Samples'), CATDS: 2.0843232752511001E-2",1150 nM
O=C1N=C(NCc2cccs2)SC1Cc1ccc2ncccc2c1 (centres unmarked) [RO4629078-000],potency estimated from few doses,"AURKA; compound concentrations: 100 nM and 1000 nM (sheet 'Samples'), CATDS: 9.8241479768662494E-3",700 nM
same,potency estimated from few doses,CDK7; CATDS: 2.7171532019021599E-2,112 nM
same,potency estimated from few doses,"EPHA4; compound concentrations: 100 nM and 1000 nM (sheet 'Samples'), CATDS: 1.66325304555619E-2",238 nM
same,potency estimated from few doses,"EPHB3; compound concentrations: 100 nM and 1000 nM (sheet 'Samples'), CATDS: 9.3855974911044807E-3",790 nM
same,potency estimated from few doses,NUAK1; CATDS: 9.4682639487438207E-3,771 nM
same,potency estimated from few doses,PKN3; CATDS: 1.04428727598351E-2,602 nM
same,potency estimated from few doses,PRKAG1; CATDS: 1.42415287056141E-2,314 nM
same,potency estimated from few doses,STK10; CATDS: 8.8435588705339796E-3,935 nM
NC(=O)c1cccc(Nc2nccc(Nc3cccc4[nH]ncc34)n2)c1 [GW782612X],potency estimated from few doses,ACVR2B; CATDS: 0.173302967359416,52.4 nM
same,potency estimated from few doses,"AURKA; compound concentrations: 100 nM and 1000 nM (sheet 'Samples'), CATDS: 4.2767473291312301E-2",808 nM
same,potency estimated from few doses,"BMPR1A; compound concentrations: 100 nM and 1000 nM (sheet 'Samples'), CATDS: 3.8772747112030999E-2",1090 nM
same,potency estimated from few doses,NUAK1; CATDS: 5.2412926017760202E-2,475 nM
Cc1ccc(O)cc1Nc1ccnc2cc(-c3ccc(CN4CCCCC4)o3)ccc12 [GW557777X],potency estimated from few doses,ACVR2B; CATDS: 2.4906220143484401E-2,45.3 nM
same,potency estimated from few doses,"BMPR1A; compound concentrations: 100 nM and 1000 nM (sheet 'Samples'), CATDS: 1.65124596245807E-2",269 nM
same,potency estimated from few doses,"EPHA4; compound concentrations: 100 nM and 1000 nM (sheet 'Samples'), CATDS: 4.01782030303919E-2",10.4 nM
same,potency estimated from few doses,"EPHB3; compound concentrations: 100 nM and 1000 nM (sheet 'Samples'), CATDS: 2.1562283576004201E-2",78.2 nM
same,potency estimated from few doses,"SIK3; compound concentrations: 100 nM and 1000 nM (sheet 'Samples'), CATDS: 1.3583905279374199E-2",975 nM
same,potency estimated from few doses,SYK; CATDS: 1.2716705388879999E-2,1860 nM
CNC1=NC(=O)/C(=C/c2ccc3ncccc3c2)S1 [RO4595949-000],potency estimated from few doses,PIK3CG; CATDS: 8.0370856047911096E-2,401 nM
Cl.Cl.Cl.c1ccc(Oc2ccc(Nc3ccnc4cc(-c5ccc(CN6CCNCC6)o5)ccc34)cc2)nc1.c1ccc(Oc2ccc(Nc3ccnc4cc(-c5ccc(CN6CCNCC6)o5)ccc34)cc2)nc1 [GW567142A],potency estimated from few doses,SYK; CATDS: 1.6781429181419099E-2,2160 nM
COc1ccc(Nc2nccc(N3CCC(NC(=O)Nc4ccc5c(c4)OCO5)C3)n2)cc1 (centres unmarked) [GSK1379745A],potency estimated from few doses,ACVR2B; CATDS: 4.7768277435408998E-2,1050 nM
same,potency estimated from few doses,CSNK1A1,1260 nM
same,potency estimated from few doses,MAPK11; CATDS: 3.6090086264463E-2,1900 nM
same,potency estimated from few doses,SYK; CATDS: 3.71249657659821E-2,1780 nM
CCn1cc(-c2ccnc3[nH]c(-c4cccc(CN(C)C)c4)cc23)c(-c2ccc(NC(=O)N(C)C)cc2)n1 [GSK1070916],potency estimated from few doses,AURKA; [1],197 nM
Cc1ccc(O)cc1Nc1ccnc2cc(-c3ccccn3)ccc12.Cl [GW440139A],potency estimated from few doses,ACVR2B; CATDS: 0.21714398687124201,5.63 nM
same,potency estimated from few doses,"EPHA4; compound concentrations: 100 nM and 1000 nM (sheet 'Samples'), CATDS: 5.0335970342337201E-2",81.6 nM
same,potency estimated from few doses,"EPHB3; compound concentrations: 100 nM and 1000 nM (sheet 'Samples'), CATDS: 2.4596610963575599E-2",2120 nM
NC1=NC(=O)/C(=C/c2ccc3ncccc3c2)S1 [RO4569139-000],potency estimated from few doses,PIK3CG; CATDS: 0.108121816897262,432 nM
CCN(CC)CCOc1ccc(Nc2ncc3cc(-c4c(Cl)cccc4Cl)c(=O)n(C)c3n2)cc1 [SB-601273],potency estimated from few doses,BMPR1A; [1],538 nM
same,potency estimated from few doses,EPHA4; [1],162 nM
same,potency estimated from few doses,EPHB3; [1],1220 nM
same,potency estimated from few doses,LIMK1; [1],1110 nM
same,potency estimated from few doses,SIK3; [1],201 nM
